RAD54 branch: blocks human RAD54 Holliday junction branch migration | FAM/BHQ fluorescence | inhibition, % at 10.4 µM | 360,000 compounds, 0.14% hits | AID 602329;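 active = mean normalized replicate activity at least 40 and at least half of replicates scoring 40 or more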;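 note: 0% = median of neutral control wells and 100% = median of positive control wells; inhibitors cause a drop in the FAM fluorescence signal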
Target sequence (Q92698 whole entry, looked up): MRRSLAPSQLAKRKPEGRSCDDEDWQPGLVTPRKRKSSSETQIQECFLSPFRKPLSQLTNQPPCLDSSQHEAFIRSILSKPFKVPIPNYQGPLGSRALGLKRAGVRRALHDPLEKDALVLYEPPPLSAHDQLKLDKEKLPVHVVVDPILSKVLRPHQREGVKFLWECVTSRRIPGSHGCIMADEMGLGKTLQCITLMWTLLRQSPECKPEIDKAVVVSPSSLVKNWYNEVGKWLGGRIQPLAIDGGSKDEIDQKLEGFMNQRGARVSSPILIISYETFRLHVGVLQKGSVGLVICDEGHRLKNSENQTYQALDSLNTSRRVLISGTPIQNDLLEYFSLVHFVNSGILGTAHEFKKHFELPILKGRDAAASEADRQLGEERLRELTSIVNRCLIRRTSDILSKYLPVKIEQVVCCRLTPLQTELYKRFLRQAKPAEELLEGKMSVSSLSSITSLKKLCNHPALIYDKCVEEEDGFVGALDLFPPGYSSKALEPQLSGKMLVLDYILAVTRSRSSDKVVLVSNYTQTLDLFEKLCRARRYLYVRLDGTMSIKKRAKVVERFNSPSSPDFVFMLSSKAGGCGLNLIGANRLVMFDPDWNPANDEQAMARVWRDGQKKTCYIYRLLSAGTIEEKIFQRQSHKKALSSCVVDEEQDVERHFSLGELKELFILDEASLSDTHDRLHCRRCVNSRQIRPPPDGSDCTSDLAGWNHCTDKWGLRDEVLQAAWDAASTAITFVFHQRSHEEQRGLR
INS-1E GSIS act: GLuc luminescence reporter in INS-1E cells, primary screen for activators of glucose-dependent secretion of insulin; 370,000 compounds, 0.61% hits; activation, % at 16.6 µM; INS-1E GLuc reporter insulin secretion, 2-3 h; AID 743287;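 active = lowest replicate activation of at least 40%, so every replicate reaches that level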;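 note: 0% = median of neutral control wells and 100% = median of IBMX positive control wells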
dFosB activator: mouse delta FosB homodimer activation | P13346 | purified delta FosB, TAMRA-CDK5 oligo fluorescence polarization; percent of positive-control signal above neutral wells | activation, % at 25 µM | 340,000 compounds, 0.99% hits | AID 493131;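 active = mean activation above about 17%, with every replicate also reaching it, limit read from the data, passing the limit was not always enough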
AF4-AF9 inh: blocks AF4 peptide binding to human AF9 | AlphaScreen, biotin-AF4 peptide binding to FLAG-AF9 | inhibition, % at 10 µM | 350,000 compounds, 0.47% hits | AID 651704;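 active = every replicate reaching a set inhibition limit, whatever the replicate mean, cut at about 25% in these data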;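 note: 0% = plate neutral control median and 100% = total signal loss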
RAD52 inh: blocks human RAD52 DNA annealing; inhibition, % at 18.7 µM; 360,000 compounds, 0.46% hits; AID 651710; recombinant RAD52 DNA annealing, FRET fluorescence; P43351;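 active = every replicate showing at least 50% inhibition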
DENV2 CPE rescue: inhibitors of DENV2 cytopathic effect; DENV2-infected cells, cytopathic effect rescue, plate reader; 350,000 compounds, 1.7% hits; CPE inhibition, % at 9.99 µM; in the data active = CPE inhibition above about 20%, passing the limit was not always enough; tested in BHK-21 cells;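 note: 0% = median of neutral control wells and 100% = median of positive control wells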
Active calls of the source: *; u = inconclusive; x = no result shown. Only some compounds are listed: those with a hit (about 3.1% of all), similar ones and a draw of the others.

SMILES	RAD54 branch	INS-1E GSIS act	dFosB activator	AF4-AF9 inh	RAD52 inh	DENV2 CPE rescue
CC(C)c1cn(CC[C@@H]2CC[C@H](NC(=O)C3CCOCC3)[C@@H](CO)O2)nn1	x	18.3	x	0.6	1.2	71.4*
CN1C(=O)[C@H]2[C@@H](/C=C/c3ccccc3)N3C(=O)CN(Cc4ccccc4)C(=O)[C@@]3(C)[C@H]2C1=O	0.8	x	3.2	-0.6	-86.0	0.6
COc1ccc(NC(=O)c2cc(-c3ccccc3O)n[nH]2)cc1Cl	-5.6	1.4	25.5*	-1.2	-7.1	1.6
CO[C@H]1CN(C)C(=O)c2cc(NS(=O)(=O)c3ccccc3F)ccc2OC[C@@H](C)NC[C@@H]1C	-1.6	8.7	x	-1.8	-14.0	65.4*
COCC(=O)Nc1ccc2c(c1)C(=O)N(C)[C@@H]1CC[C@@H](CC(=O)NCC(F)(F)F)O[C@@H]1CO2	1.6	-0.9	x	-0.1	-10.2	81.3*
CC(C)(C)[S@](=O)N1Cc2cc(C(=O)N3CCCCC3)nc(-c3cccc(-c4ccc(F)cc4)c3)c2[C@@H]1CCO	-1.5	-12.2	x	0.6	-21.1	2.4
C[C@@H]1CN([C@@H](C)CO)C(=O)Cc2cc(NS(=O)(=O)c3ccc(Cl)cc3)ccc2O[C@@H]1CN(C)S(=O)(=O)c1ccc(Cl)cc1	4.8	-12.0	x	3.5	-0.8	47.0*
O=C(CCN1CCCCC1)NCC[C@@H]1CC[C@@H](NC(=O)C2CCOCC2)[C@H](CO)O1	2.8	-9.1	x	-3.3	-0.2	16.6
O=C(Cn1cnc2c(oc3nc4c(cc32)CCCC4)c1=O)Nc1ccccc1	-7.0	1.7	-8.0	0.3	-17.2	2.6
C[C@@H]1CCCCO[C@@H](CN(C)Cc2ccc3c(c2)OCO3)[C@H](C)CN([C@@H](C)CO)C(=O)c2cc(NC(=O)Nc3ccc(C(F)(F)F)cc3)ccc2O1	6.8	14.9	x	2.6	50.5*	-33.0
O=C(C[C@H]1CC[C@@H]2[C@H](COC[C@H](O)CN2CC2CCOCC2)O1)N1CCOCC1	-6.2	16.5	x	-7.5	7.5	48.8*
CN(C)CCCN(C(=O)c1ccc(S(=O)(=O)N(C)Cc2ccccc2)cc1)c1nc2cc3c(cc2s1)OCO3	3.2	-47.2	u	15.6	-4.7	-13.2
C[C@H](CO)N1C[C@H](C)[C@H](CN(C)Cc2ccc(C(=O)O)cc2)Oc2c(NS(=O)(=O)c3ccccc3)cccc2C1=O	-5.5	4.8	x	-1.6	-10.1	50.3*
CC1C(=O)N(Cc2cn(CCC3OCCO3)nn2)CCS(=O)(=O)N1Cc1ccc(-c2cccc(N(C)C)c2)cc1 (stereo not drawn)	1.4	-3.0	x	5.0	-9.0	20.8*
COc1cc2c(cc1OC)C(c1cccc(Br)c1)NC(=O)C2 (stereo not drawn)	5.1	11.6	-9.8	0.5	-10.2	-0.3
CCCn1c(NCc2ccc(N(C)C)cc2)nc2ccccc21	3.5	x	-0.1	-0.3	-12.2	23.9*
Cc1noc(C)c1S(=O)(=O)N(C)C[C@@H]1Oc2ccc(NC(=O)CCN3CCOCC3)cc2CC(=O)N([C@@H](C)CO)C[C@@H]1C	x	4.8	x	1.7	-7.4	-2.0
O=c1cc(NCCO)c2ccccc2o1	0.0	x	-8.6	x	x	x
Cn1c(=NC(=O)c2ccccc2[N+](=O)[O-])sc2cc(S(C)(=O)=O)ccc21	0.0	86.7*	6.0	x	x	x
C[C@H](CO)N1C[C@H](C)[C@H](CN(C)Cc2ccc3c(c2)OCO3)OCCCC[C@H](C)Oc2ccc(NC(=O)Nc3ccc4c(c3)OCO4)cc2C1=O	1.2	-26.6	x	20.1	7.7	-8.0
O=C(c1ccc(F)cc1)N1CC(=O)N2[C@H](C1)[C@@H](c1ccc(C#Cc3ccc(F)cc3)cc1)[C@@H]2CO	x	-5.8	x	-3.9	-10.3	12.6
Cc1ccc(C2=NN(C(=O)c3cccs3)C(c3ccccc3O)C2)cc1 (stereo not drawn)	x	10.9	9.4	-0.4	-6.2	10.4
C=CCN1C(=O)N/C(=C/c2ccccc2OCC(=O)Nc2ccc(F)cc2)C1=O	x	2.2	7.5	-0.4	-20.6	22.2*
C[C@H]1CN([C@@H](C)CO)C(=O)c2c(c3ccccc3n2C)-c2ccccc2CO[C@H]1CN(C)C(=O)[C@H]1CCCN1C	7.1	11.3	x	3.0	-22.1	5.8
CCN(CC)CCCC(C)Nc1nccc2c(Cl)cccc12 (stereo not drawn)	13.5	23.1	-2.9	2.6	13.8	48.7*
